Active and inactive are the calls of the source.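 Rule for the calls: active = fitted half-maximal signal loss reached at or below twice the highest valid dose tested; inconclusive = flat curve with 30 to 70% loss, or a poor fit; inactive = the rest, including signal gain.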
Test: HepG2 cell cytotoxicity, dose response, cytotoxicity control, CellTiter-Glo luminescence, dry powder, set 4 (AID 743148)

SMILES	outcome
COc1cc2c(cc1OC)-c1cc(=Nc3c(C)cc(C)cc3C)n(C)c(=O)n1CC2	inactive
Cn1c(NC(=O)c2ccccc2)nc2ccccc21	inactive
C[C@@H]1CC(=O)NN=C1c1ccc(N2CCOCC2)c(F)c1	inactive
C[C@H]1CC(=O)NN=C1c1ccc(N2CCOCC2)c(F)c1	inactive
C[C@@H]1CC(=O)NN=C1c1ccc(C2CCCCC2)cc1	inactive
C[C@@H]1CC(=O)NN=C1c1ccc(N2CCOCC2)cc1	inactive
C[C@@H]1CC(=O)NN=C1c1ccc(Cl)cc1	inactive
CC(=O)Nc1ccc(C2=NNC(=O)C[C@H]2C)cc1[N+](=O)[O-]	inactive
CCN(CC)c1ccc(C2=NNC(=O)CC2C)cc1[N+](=O)[O-] (stereo not drawn)	inactive
O=C1CN2Cc3c(ccc(Cl)c3Cl)N=C2N1	inactive
CCN1N=C(c2ccc(N(CC)CC)cc2)[C@H](C)CC1=O	inactive
C[C@@H]1CC(=O)NN=C1c1ccc(-c2cncnc2)cc1	inactive
C[C@@H]1CC(=O)NN=C1c1ccc(F)c(F)c1	inactive

Reference: PubChem BioAssay AID743148 (Broad Institute, 2013)
